This note sets out measurements from PubChem BioAssay (NCI).

Structures are written as SMILES. Compounds without any hit were thinned out: in the full panel of roughly 79,000, 15% have a hit. Unmarked numbers belong to inactive results. Active and inactive are the calls of the source. Cut-off read from the data, not from the text of the source: active = growth inhibition above about 70%; inactive = the rest.

The experiment in a line: NCI Yeast Anticancer Drug Screen. Data for the sgs1 mgt1 strain (AID 161).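 Note: 0% = growth of cultures given vehicle only.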 The following applies: S. cerevisiae sgs1 mgt1 strain, at 50.0 µM, hits give high values. As to the method: Growth inhibition of yeast strains with defined genetic alterations is measured as a screen for potential anti-cancer activity. Selected strains with alterations in DNA damage repair or cell cycle control were exposed to compounds and growth inhibition was measured relative to vehicle treated controls. The strain used in this assay is sgs1 mgt1
As for `Cn1c2ccccc2c(=O)c2cc(NC(=O)CCCCCCCC(=O)Nc3ccc4c(c3)c(=O)c3ccccc3n4C)ccc21`, the growth inhibition is -10.7%.
On to `c1ccc(OCCCCN2CCNCC2)cc1`, for which the growth inhibition is 14.3%.
For the compound `Cc1cc(=O)[nH]c2ccc(-c3ccc4[nH]c(=O)cc(C)c4c3)cc12`, the growth inhibition is 31.3%.
For the compound `COC(=N)c1ncn(Cc2ccccc2)c1N`, the growth inhibition is -11.9%.
As to `Nc1[nH]c(=S)nc2nc3c(c(-c4ccccc4)c12)CCCC3`, the growth inhibition was 6.95%.
Then `O=C(O)Cc1ccc(OCCCCCOc2ccc(CC(=O)O)cc2)cc1`, with 20.6%; and `C=C1CCC23CC(CC[C@@H]2[C@@]12C[C@@H](c1ccoc1)OC2=O)OC3=O` (stereo not given in full), with -8.6%; and `COC(=O)c1nc(N)nc(C(=O)OC)c1C(=O)c1cc(Cl)ccc1Cl`, with -1.25%.
Then `COc1c2occc2c(OC)c2c(=O)c(S(=O)(=O)NC(=O)Nc3ccc(Cl)cc3)coc12`, with 3.65%; and `O=C(O)COc1ccc(F)c(F)c1F`, with 21.1%.
In the case of `C[C@H]1C[C@H]2[C@@H]3CC[C@@]4(OCC4=O)[C@@]3(C)C[C@H](O)[C@]2(F)[C@@]2(C)C=CC(=O)C=C12`, the growth inhibition is 1.6%.
To `O=C(Nc1cccc(F)c1)Sc1ccc(Cl)cc1` belongs 56.1%.
Then `O=C(O)c1ccc(O)c([N+](=O)[O-])c1`, with 6.5%; and `Cc1c(C(=O)O)c2ccccc2[nH]c1=O`, with 2.85%.
For `CCCC(=O)C(CC)C(=O)OCC` (stereo not given), the growth inhibition is -3%.
For `O=C1c2cn[nH]c2C(c2ccccc2)N1c1ccccc1` (stereo not given), the growth inhibition was 22.6%.
Then `CCCCCC(=O)NC1CCCCC1`, with 8.15%; and `CC(=O)Oc1c(OC(C)C)c(C)c(O[Si](C(C)C)(C(C)C)C(C)C)c2[nH]c3ccccc3c12`, with -23.2%.
Turning to `CCCCCCCCCCCCS(=O)(=O)N/N=C(\c1ccccc1Cl)N1CCOCC1`, the growth inhibition was 45.9%.
For `CCC(CC)COC(=O)c1ccccc1`, the growth inhibition is -3.75%.
For `Cc1ccsc1C(=O)c1ccccc1`, the growth inhibition was -5.65%.
Turning to `O=[N+]([O-])c1ccc(N/N=C2/CC(c3ccccc3)C(c3ccccc3)=C2Cl)c([N+](=O)[O-])c1` (stereo not given), the growth inhibition is 9.45%.
For `CSc1cc(Cl)c(C)cc1S(=O)(=O)NC(=O)NNc1cccc(C(F)(F)F)n1`, the growth inhibition is 9.5%.
Then `Cc1ccnc(N=C/C=C2/C=CC=CN2O)c1`, with 1.75%.
Turning to `CNC(=O)NC1C(CO)OC2OC(C)(C)OC21` (stereo not given), the growth inhibition was 10.4%.
Turning to `OB(O)c1cccc(B(O)O)c1`, the growth inhibition was -3%.
Then `O=C1c2cccc(O)c2C(=O)c2c(OC3OC(CO)C(OC4OC(CO)C(O)C(O)C4O)C(O)C3O)cccc21` (stereo not given), with 32.5%.
Regarding `Nc1cccc(=O)[nH]1`, the growth inhibition is -0.05%.
On to `O=C(OCC(OC(=O)c1ccccc1)C(OC(=O)c1ccccc1)C(OC(=O)c1ccccc1)c1nn[nH]n1)c1ccccc1` (stereo not given), for which the growth inhibition was 59.4%.
With `CCOC(=O)C(C)CC(C)C(=O)OCC` (stereo not given), the growth inhibition was -19.3%.
Then `Cc1ncc([N+](=O)[O-])n1CCSC(N)=O`, with -11.2%; and `CCCCCCCCCCCCN=Cc1cc(Cc2ccc(O)c(C=NCCCCCCCCCCCC)c2)ccc1O`, with 91.3% (active).
Regarding `C[s+]1c2ccccc2c2ccccc21`, the growth inhibition is -32.9%.
With `CCCC(CCC)C(=O)[O-].CCCC(CCC)C(=O)[O-].CCCC(CCC)C(=O)[O-].CCCC(CCC)C(=O)[O-].[Cu+2].[Cu+2]`, the growth inhibition was -2.8%.
Then `N=C(N)N1CCC(N2CCOCC2)CC1`, with -12.6%.
To `CC1=NN(C(=O)c2ccccc2)C(=O)C1N=Nc1ccc([N+](=O)[O-])cc1` (stereo not given) belongs -2.5%.
To `Cc1ccsc1S(N)(=O)=O` belongs -10.6%; to `CC1C2(C)OCC(C#N)(C(=N)O2)C1(C#N)C#N` (stereo not given), -44.5%.
As to `Cc1ccc([Se](=C(C(=O)c2ccccc2)C(=O)c2ccccc2)c2ccc(C)cc2)cc1`, the growth inhibition is 35.7%.
Regarding `CS(=O)CC(=N\N)/C(CS(C)=O)=N/N` (stereo not given), the growth inhibition was -19.7%.
